Holding throughout (conditions): mRNA level, 48 h; actives raise or lower the signal
Read-out in test [1]: NAD(P)H dehydrogenase [quinone] 1 (NQO1), NQO1 (gene 1728)
Put plainly: LTEA_HepaRG_NQO1: Life Technologies and Expression Analysis (LTEA) Assay for NAD(P)H dehydrogenase [quinone] 1 (NQO1) using HepaRG (AID 2283526). An outline of the steps: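 Human HepaRG hepatic cells received chemicals for 48 h in serum-free induction medium with 0.5% DMSO, up to 100 uM. Expression was assessed by TaqMan qRT-PCR against housekeeping controls and fitted bidirectionally against DMSO.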

Read-out in test [2]: Nuclear factor erythroid 2-related factor 2 (Homo sapiens) (UniProt Q16236)
Put plainly: LTEA_HepaRG_NFE2L2: Life Technologies and Expression Analysis (LTEA) Assay for Nuclear factor erythroid 2-related factor 2 (NFE2L2) Transcription Factor using HepaRG (AID 2283527). An outline of the steps: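 Transcript level of NFE2L2 is the read-out, measured by microfluidic TaqMan qRT-PCR and normalized to three housekeeping genes. Human HepaRG cultures received test chemical for 48 h at up to 100 uM in half-log steps. Gain or loss of signal is fitted relative to 0.5% DMSO.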

Read-out in test [3]: succinate dehydrogenase complex iron sulfur subunit B (SDHB), SDHB (gene 6390)
Put plainly: LTEA_HepaRG_SDHB: Life Technologies and Expression Analysis (LTEA) Assay for succinate dehydrogenase complex iron sulfur subunit B (SDHB) using HepaRG (AID 2283528). An outline of the steps: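 SDHB transcript level read by TaqMan qRT-PCR, housekeeping-normalised (ACTB, GAPDH, POLR2A), after 48 h chemical treatment of plated HepaRG cells; eight concentrations top 100 uM, half-log steps, 0.5% DMSO, duplicates; fitted both directions against DMSO.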

Read-out in test [4]: Signal transducer and activator of transcription 3 (Homo sapiens) (UniProt P40763)
Kind of test: LTEA_HepaRG_STAT3: Life Technologies and Expression Analysis (LTEA) Assay for Signal transducer and activator of transcription (STAT3) using HepaRG (AID 2283529). An outline of the steps:
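Read-out is STAT3 mRNA level by qRT-PCR, normalized to three housekeeping genes, in human HepaRG liver cells treated for 48 h. Concentrations ran from 100 uM downward in half-log steps; curves were fitted for gain or loss relative to 0.5% DMSO.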

Read-out in test [5]: solute carrier (SLCO1B1), SLCO1B1 (gene 10599)
Kind of test: LTEA_HepaRG_SLCO1B1: Life Technologies and Expression Analysis (LTEA) Assay for solute carrier (SLCO1B1) using HepaRG (AID 2283530). In short, it runs like this:
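Differentiated human HepaRG cells, plated 48 h, switched to serum-free induction medium and exposed in duplicate for 48 h to 8 half-log concentrations (top 100 uM) in 0.5% DMSO. SLCO1B1 mRNA by TaqMan qRT-PCR, normalized to ACTB/GAPDH/POLR2A.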

Read-out in test [6]: sulfotransferase 2A1 (SULT2A1), SULT2A1 (gene 6822)
Kind of test: LTEA_HepaRG_SULT2A1: Life Technologies and Expression Analysis (LTEA) Assay for sulfotransferase 2A1 (SULT2A1) using HepaRG (AID 2283531). An outline of the steps: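 Differentiated human HepaRG cells in serum-free induction medium were exposed for 48 h to eight half-log concentrations (top 100 uM, 0.5% DMSO). SULT2A1 mRNA was measured by qRT-PCR, normalized to ACTB, GAPDH and POLR2A, and fitted bidirectionally against DMSO.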

Read-out in test [7]: Transforming Growth Factor (TGFA), TGFA (gene 7039)
Put plainly: LTEA_HepaRG_TGFA: Life Technologies and Expression Analysis (LTEA) Assay for Transforming Growth Factor (TGFA) using HepaRG (AID 2283532). In short, it runs like this:
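HepaRG (human liver line), 48 h exposure, 8 conc. half-log down from 100 uM, 0.5% DMSO vehicle, duplicates; serum-free induction medium. TGFA mRNA by TaqMan qRT-PCR, ACTB/GAPDH/POLR2A normalization; gain/loss fit vs DMSO.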

Read-out in test [8]: Transforming Growth Factor (TGFB1), TGFB1 (gene 7040)
Put plainly: LTEA_HepaRG_TGFB1: Life Technologies and Expression Analysis (LTEA) Assay for Transforming Growth Factor (TGFB1) Transporter using HepaRG (AID 2283533). In short, it runs like this: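 Differentiated human HepaRG cells in serum-free induction medium were exposed in duplicate for 48 h to eight concentrations (top 100 uM, half-log steps, 0.5% DMSO). TGFB1 mRNA was quantified by qRT-PCR, normalized to ACTB, GAPDH, POLR2A, and fitted bidirectionally against DMSO.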

Read-out in the next test: TIMP1, TIMP1 (gene 7076)
Kind of test: LTEA_HepaRG_TIMP1: Life Technologies and Expression Analysis (LTEA) Assay for TIMP1 using HepaRG (AID 2283534).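 For outcome: TaqMan qRT-PCR signal normalized to ACTB GAPDH and POLR2A housekeeping genes.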 An outline of the steps: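 Differentiated human HepaRG cells in serum-free induction medium were exposed 48 h to chemicals (8 half-log concentrations, top 100 uM, 0.5% DMSO). TIMP1 mRNA was quantified by TaqMan qRT-PCR, normalized to ACTB/GAPDH/POLR2A; bidirectional fit versus DMSO.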

Read-out in test [9]: Tumor necrosis factor receptor 1 (TNFRSF1A), TNFRSF1A (gene 7132)
Kind of test: LTEA_HepaRG_TNFRSF1A: Life Technologies and Expression Analysis (LTEA) Assay for Tumor necrosis factor receptor 1 (TNFRSF1A) using HepaRG (AID 2283535). In short, it runs like this: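 Differentiated human HepaRG cells were exposed in duplicate for 48 h in serum-free induction medium to eight concentrations (top 100 uM, half-log steps, 0.5% DMSO). TNFRSF1A mRNA was quantified by qRT-PCR, normalized to ACTB, GAPDH and POLR2A, then fitted bidirectionally against DMSO.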

Activity calls are given as the source filed them. Rule for the calls: active = hit-call score of the fitted dose curve at least 0.9, where 1 is the maximum; inactive = score below 0.9.

Sequence of Signal transducer and activator of transcription 3 (Homo sapiens) (P40763 whole entry, looked up): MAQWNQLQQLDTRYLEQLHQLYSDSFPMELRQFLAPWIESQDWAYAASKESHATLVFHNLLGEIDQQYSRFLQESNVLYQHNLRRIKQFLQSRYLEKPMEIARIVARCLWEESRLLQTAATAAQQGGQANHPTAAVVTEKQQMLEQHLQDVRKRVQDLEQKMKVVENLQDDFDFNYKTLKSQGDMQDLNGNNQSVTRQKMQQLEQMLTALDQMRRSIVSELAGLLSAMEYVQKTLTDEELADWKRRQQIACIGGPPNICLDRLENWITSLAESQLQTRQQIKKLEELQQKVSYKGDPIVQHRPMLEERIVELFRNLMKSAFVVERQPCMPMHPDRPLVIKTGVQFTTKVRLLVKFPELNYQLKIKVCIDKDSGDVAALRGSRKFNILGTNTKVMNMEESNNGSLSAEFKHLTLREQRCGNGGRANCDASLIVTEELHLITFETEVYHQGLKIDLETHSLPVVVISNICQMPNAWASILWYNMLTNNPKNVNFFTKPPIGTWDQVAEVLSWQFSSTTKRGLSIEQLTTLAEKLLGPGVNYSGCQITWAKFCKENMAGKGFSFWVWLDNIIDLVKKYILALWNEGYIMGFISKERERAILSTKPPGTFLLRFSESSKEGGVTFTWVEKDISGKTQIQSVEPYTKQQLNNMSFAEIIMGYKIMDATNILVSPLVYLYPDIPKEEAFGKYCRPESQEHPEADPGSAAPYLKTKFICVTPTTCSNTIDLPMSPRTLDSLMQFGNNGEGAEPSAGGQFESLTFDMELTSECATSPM
Sequence of Nuclear factor erythroid 2-related factor 2 (Homo sapiens) (Q16236 whole entry, looked up): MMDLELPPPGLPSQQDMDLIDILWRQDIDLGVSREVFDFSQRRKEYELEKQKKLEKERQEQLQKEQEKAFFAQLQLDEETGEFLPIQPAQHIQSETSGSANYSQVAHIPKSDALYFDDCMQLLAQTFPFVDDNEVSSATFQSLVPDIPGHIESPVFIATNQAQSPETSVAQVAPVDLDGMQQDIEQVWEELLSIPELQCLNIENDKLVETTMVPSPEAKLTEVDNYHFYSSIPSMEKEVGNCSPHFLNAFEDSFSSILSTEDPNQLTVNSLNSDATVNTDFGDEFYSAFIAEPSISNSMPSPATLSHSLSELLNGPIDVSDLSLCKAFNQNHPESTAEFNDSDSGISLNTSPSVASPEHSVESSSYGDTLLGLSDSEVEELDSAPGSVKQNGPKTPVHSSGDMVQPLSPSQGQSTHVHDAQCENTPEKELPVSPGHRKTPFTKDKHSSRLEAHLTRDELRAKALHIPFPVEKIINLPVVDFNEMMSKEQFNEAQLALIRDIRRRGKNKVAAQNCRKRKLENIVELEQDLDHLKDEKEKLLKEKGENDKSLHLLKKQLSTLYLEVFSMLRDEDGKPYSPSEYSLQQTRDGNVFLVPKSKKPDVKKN

In the case of `O=C(O)c1ccccc1-n1cc(C(=O)O)c(=O)c2cc(Nc3c(F)cc(F)cc3Cl)c(Cl)cc21`, the compound was called inactive in [1], in test [2], in test [3], in test [4], in test [5] and in [6]. Moreover, the outcome in [7] was “inactive”; in [8], “inactive”; with TIMP1, TIMP1 (gene 7076), “inactive”. The AC50 in [9] was 0.0319 µM (active).

Turning to `CO[C@H]1/C=C/O[C@@]2(C)Oc3c(C)c(O)c4c(O)c(c(/C=N/N5CCN(C)CC5)c(O)c4c3C2=O)NC(=O)/C(C)=C\C=C\[C@H](C)[C@H](O)[C@@H](C)[C@@H](O)[C@@H](C)[C@H](OC(C)=O)[C@@H]1C`, the compound was called inactive in [1], in [2], in test [3], in test [5], in [6] and in test [7]. For the same compound, the outcome is “inactive” in test [8]; “inactive” in the test with TIMP1, TIMP1 (gene 7076); “inactive” in test [9]. Moreover, the AC50 in test [4] was 7.81 µM (active).

In the case of `CC1(C)NC(=O)N(c2ccc([N+](=O)[O-])c(C(F)(F)F)c2)C1=O`, the outcome in [1] is “inactive”; in [2] it was “inactive”; in [4], “inactive”; in [8] it was “inactive”; with TIMP1, TIMP1 (gene 7076), “inactive”; in [9], “inactive”. Also, the AC50 in [3] was 50 µM (active); in test [5] it was 69.3 µM (active); in [6], 84.1 µM (active); in [7] it was 50 µM (active).

Consider `CCN(Cc1cccc(S(=O)(=O)O)c1)c1ccc(C(=C2C=CC(=[N+](CC)Cc3cccc(S(=O)(=O)O)c3)C=C2)c2ccccc2S(=O)(=O)[O-])cc1`, for which the result in test [1], in test [2], in [3], in test [4], in [5] and in test [6] was inactive. In addition, the outcome in [7] was “inactive”; in test [8], “inactive”; in the test with TIMP1, TIMP1 (gene 7076) it was “inactive”; in test [9], “inactive”.

Consider `O=C1O[C@H]([C@@H](O)CO)C(O)=C1O`, for which the call in [1], in test [2], in test [3], in [4], in test [5] and in [6] was inactive. In addition, the outcome was “inactive” in test [7]; “inactive” in test [8]; “inactive” with TIMP1, TIMP1 (gene 7076); “inactive” in test [9].

`O=c1[nH]sc2ccccc12`: the compound was called inactive in test [1], in [2], in test [3], in test [4], in test [5] and in test [6]. Moreover, the outcome in test [7] is “inactive”; in [8], “inactive”; with TIMP1, TIMP1 (gene 7076), “inactive”; in test [9], “inactive”.

For `CCCCCCCCCCCCO`, the outcome in test [1], in test [2], in [3], in test [4], in [5] and in test [6] was inactive. Further, the outcome in test [7] is “inactive”; in test [8], “inactive”; in the test with TIMP1, TIMP1 (gene 7076), “inactive”; in [9], “inactive”.

`CCCCOC(=O)c1ccc(O)cc1`: the result in test [1], in test [2], in test [3], in test [4], in [5] and in test [7] was inactive. The outcome is “inactive” in test [8]; “inactive” with TIMP1, TIMP1 (gene 7076); “inactive” in test [9].

For `O=C=NCCCCCCN=C=O`, the compound was classed as inactive in [1], in [2], in test [3], in test [4], in test [5] and in [6]. In addition, the outcome in [7] is “inactive”; in test [8], “inactive”; with TIMP1, TIMP1 (gene 7076) it was “inactive”; in test [9] it was “inactive”.

For `O=CCCCC=O`, the call in test [1], in test [2], in [3], in test [4], in test [5] and in [6] was inactive. Also, the outcome in test [7] was “inactive”; in [8] it was “inactive”; with TIMP1, TIMP1 (gene 7076) it was “inactive”; in test [9] it was “inactive”.

Turning to `COc1cc(C(=O)NC2CCN(C)CC2)ccc1Nc1ncc2c(n1)N(C1CCCC1)CC(F)(F)C(=O)N2C`, the call in test [1] and in [7] was inactive. Besides, the AC50 in [2] was 25.4 µM (active); in test [3], 12.7 µM (active); in test [4] it was 27.3 µM (active); in test [5], 7.47 µM (active); in test [6], 11.6 µM (active); in test [8], 3.64 µM (active). Besides, the AC50 was 11.9 µM (active) with TIMP1, TIMP1 (gene 7076) and 4.65 µM (active) in [9].

On to `Cc1occc1C(=O)Nc1ccc(C(=O)N2CCC(F)(F)/C(=C\C(=O)N3CCC(N4CCCCC4)CC3)c3ccccc32)cc1`, for which the call in [1], in test [2], in test [3], in [4], in test [5] and in [6] was inactive. For the same compound, the outcome in test [7] is “inactive”; in test [8] it was “inactive”; with TIMP1, TIMP1 (gene 7076) it was “inactive”; in test [9], “inactive”.

With `CN(C)c1ccc(C(=C2C=CC(=[N+](C)C)C=C2)c2ccc(N(C)C)cc2)cc1`, the AC50 is 5 µM (active) in [1]; 12.7 µM (active) in [2]; 11.1 µM (active) in test [3]; 39.3 µM (active) in [4]; 4.64 µM (active) in [5]; 68.7 µM (active) in test [8]. For the same compound, the AC50 in the test with TIMP1, TIMP1 (gene 7076) was 74.2 µM (active); in test [9], 8.56 µM (active). For the same compound, in [7], the compound was classed as inactive.

Take `CCO[Si](CCCNC(N)=O)(OCC)OCC`: the compound was called inactive in [1], in [2], in [3], in [4], in [5] and in test [6]. Also, the outcome in test [7] was “inactive”; in test [8], “inactive”; with TIMP1, TIMP1 (gene 7076) it was “inactive”; in test [9], “inactive”.

For `Cc1ncc(CO)c(CO)c1O`, the compound was called inactive in test [1], in test [2], in test [3], in test [4], in [5] and in test [6]. Moreover, the outcome in test [7] is “inactive”; in test [8], “inactive”; with TIMP1, TIMP1 (gene 7076), “inactive”; in test [9] it was “inactive”.

With `CCCOC(=O)c1cc(O)c(O)c(O)c1`, the outcome in test [1], in test [2], in [3], in test [4], in test [5] and in test [6] was inactive. Moreover, the outcome in test [7] is “inactive”; in test [8], “inactive”; with TIMP1, TIMP1 (gene 7076), “inactive”; in test [9] it was “inactive”.

Consider `CCCCCCCCOC(=O)c1cc(O)c(O)c(O)c1`, for which the result in test [1], in test [2], in [3], in [4], in test [5] and in test [6] was inactive. Also, the outcome is “inactive” in [7]; “inactive” in test [8]; “inactive” with TIMP1, TIMP1 (gene 7076); “inactive” in test [9].

For the compound `CC(C)(c1cc(Br)c(O)c(Br)c1)c1cc(Br)c(O)c(Br)c1`, the AC50 is 86.6 µM (active) in test [1], 91.4 µM (active) in test [6] and 89.1 µM (active) in test [7]. Also, the outcome in [2] was “inactive”; in test [3] it was “inactive”; in [4] it was “inactive”; in [5], “inactive”; in test [8] it was “inactive”; with TIMP1, TIMP1 (gene 7076) it was “inactive”. Further, the compound was called inactive in test [9].

These data come from PubChem BioAssay (EPA / NIEHS).
